Records with an inconclusive call do not appear. Entries that show only a call come without a potency. Active and inactive are the calls of the source. Calls follow the shape of the dose curve; as a rule, active = well fitted cell-killing curve with a large enough effect; inconclusive = small, poorly fitted or top-dose-only effect, or effect the other way; inactive = no such curve, though single readings can be large or run the other way.
Assay: qHTS for Antimalaria activity screened against the NCATS CANVASS Library (AID 1347380); also: nearly all actives have a fitted effect of over 40% in size
Details: P. falciparum Dd2 growth, SYBR Green fluorescence, 72 h; series mostly up to 28.7 µM
From the text: Natural products and their derivatives continue to be wellsprings of nascent therapeutic potential. However, many laboratories have limited resources for biological evaluation, leaving their previously isolated or synthesized compounds largely or completely untested. To address this issue, the Canvass library of natural products was assembled (https://tripod.nih.gov/canvass), in collaboration with academic and industry researchers, for quantitative high-throughput screening (qHTS) across a diverse set of cell-based and biochemical assays. The pure (>85% purity by liquid chromatography/mass spectrometry [LC/MS]) Canvass library of 346 natural products were submitted by 45 academic laboratories and companies around the world. We collected pure natural products to circumvent deconvolution and structure elucidation due to time and resource limitations. The library was formatted into 1536-well plates and evaluated in 50 qHTS (in an 11-pnt concentration series) bioassays with broad scope of disease-relevant mechanisms. The resulting data set from 50 different assays was then systematically analyzed to identify overall trends and specific natural products with interesting biological activities. Reported herein are the results of each individual qHTS and their corresponding assay protocol. The proliferation assay assesses the ability of compounds to inhibit the proliferation and/or have cytotoxic effects (72 hr) against the asexual erythrocytic growth of Plasmodium falciparum Dd2, as determined by a SYBRGreen fluorescence assay. National Center for Advancing Translational Sciences (NCATS), Rockville, MD National Institute of Health (NIH), Bethesda, Maryland
Malaria-screen protocol: Assay adopted from Plouffe et al. 2008 PNAS 105: 9059; PMID: 18579783. 1. In a biosafety cabinet, 3 uL of complete Malaria Growth Media (1x RPMI 1640 with L-glutamine + 5.5 g/L Albumax II + 367 uM Hypoxanthine + 25 mM HEPES + 0.25% Sodium Bicarbonate + 35 uM Gentamicin sulfate) was dispensed into a 1536-well black clear Cyclo-Olefin Polymer plate (Aurora Microplates) using a Multidrop Combi (Thermo Fisher Scientific Inc.). 2. 23 nL of compounds (in DMSO solution) were pin transferred into the assay plates using the Kalypsis pin-tool equipped with a 1536 well pin heads. Dihydroartemisinin (working concentration 29 uM) was used as a control and pin transferred (23 nL) at a titration series, final concentration 56 pM - 1.84 uM. 3. In a biosafety cabinet, five microliter of Malaria-infected RBCs: hematocrit 4% (final concentration of 2.5%), 0.3% parasitemia was added to the assay plates using the Multidrop Combi (Thermo Fisher Scientific Inc.). 4. The assay plates were incubated for 72 hours at 37C, 5% O2, 5% CO2, 90%N2, 95% humidity. 5. In the biosafety cabinet, 2 uL of Lysis buffer (20 mM Tris-HCl + 10 mM EDTA + 0.16% saponin + 1.6% Triton-X + 10x SYBR Green) was added to the assay plates using the Multidrop Combi followed by a 25 sec shake immediately after dispensing. 6. The assay plates we incubated further for 18 hours at 37C, 5%O2, 5% CO2, 90%N2, 95% humidity. 7. The fluorescence signal was read using the EnVision (PerkinElmer) plate reader (bottom read) using a 485/14 nm excitation and 535/25 nm emission filters.
Potency is read from the fitted curve at half-maximal effect.

| SMILES | Potency |
| --- | --- |
| CN1C(=O)[C@]23CC4C(C)(C)[C@@]5(C[C@@]41CN2CC[C@@]3(C)O)C(=O)Nc1c5ccc2c1OC=CC(C)(C)O2 (stereo not given in full) | inactive |
| C=C1[C@@H](C)[C@H]2[C@H](Cc3ccccc3)NC(=O)[C@]23OC(=O)/C=C/[C@H](O)CCC[C@@H](C)C/C=C/[C@H]3[C@@H]1O | 4200 nM (active) |
| CCC[C@H]1CC[C@H]2[C@H](C)CCC[C@H]2N1 | inactive |
| O=C(c1ccccc1O)c1[nH]c(Cl)c(Cl)c1-n1c(C(=O)c2ccccc2O)cc(Cl)c1Cl | 472 nM (active) |
| CCC(=O)CCCCC[C@@H]1NC(=O)[C@H]2CCCCN2C(=O)[C@H]([C@@H](C)CC)NC(=O)[C@H](Cc2cn(OC)c3ccccc23)NC1=O | 33.4 nM (active) |
| COc1ccc(C23Oc4cc(OC)cc(OC)c4[C@](O)([C@H](c4ccccc4)C2C(=O)NCCCCNC(=O)c2ccccc2)[C@@H]3O)cc1 (stereo not given in full) | inactive |
| CO[C@@H](/C=C/CC/C=C/C(=O)O)[C@@H](O)[C@H](C)/C=C(\C)[C@@H](O)[C@H](C)C(=O)CCCC1CC(=O)NC(=O)C1 | inactive |
| C[C@]12CC(O)C3[C@@H](CCC4C[C@@H](O)CC[C@@]43CO)[C@@]1(O)CCC2C1=CC(=O)OC1 (stereo not given in full) | inactive |
| NCCc1ccccc1 | inactive |
| CNCCc1c[nH]c2ccccc12 | inactive |
| c1ccc2c3c([nH]c2c1)CNCC3 | inactive |
| CN(C)Cc1c[nH]c2ccccc12 | inactive |
| CO[C@H](c1ccccc1)[C@H]1NC(=O)C(C)NC(=O)C(C[C@@H](C)CO)N(C)C(=O)[C@@H](C(O)c2cn(C(C)(C)C3CO3)c3ccccc23)NC(=O)C(C(C)C=C(C)C)NC(=O)C(CC(C)C)N(C)C(=O)C(C(C)C)NC1=O (stereo not given in full) | 292 nM (active) |
| COc1ccc2c(c1)[nH]c1c(C)nccc12 | 5.4 nM (active) |
| CC(=O)N[C@H]1CCN2CCC[C@H]12 | inactive |
| C/C=C1/CN2CC[C@]34C(=Nc5ccccc53)[C@@H]2C[C@@H]1[C@H]4C(=O)OC | inactive |
| CC[N@@+]1([O-])C[C@]2(C)CC[C@@H](O)[C@@]34C5C[C@H]6CC[C@@]5(C(C[C@H]23)C41)[C@H](O)[C@@]6(O)CO (stereo not given in full) | inactive |
| CC[C@@H]1CN2CC[C@@]3(O)C(=Nc4cccc(OC)c43)[C@@H]2C[C@@H]1/C(=C\OC)C(=O)OC | 14900 nM (active) |
| CCN1C[C@]2(C)CC[C@H](O)[C@]34C1C(C[C@H]23)[C@@]12CC[C@H](CC14)[C@](O)(COC(=O)c1ccc(OC)c(OC)c1)[C@H]2O (stereo not given in full) | inactive |
| C[C@@H]1CC[C@@H](c2ccoc2)N2C[C@@]3(CC[C@@H]12)CS[C@@]1(CC[C@H]2[C@H](C)CC[C@@H](c4ccoc4)N2[C@@H]1O)C3 | 1880 nM (active) |
